# PubChem BioAssay (Tox21)
# Unmarked numbers belong to inactive results. Results filed as inconclusive are left out. Where a call stands in place of a potency, no number is given. The source made the active and inactive calls. Unless noted, calls follow the shape of the dose curve; as a rule, active = well fitted curve in the direction sought with a large enough effect in the repeat runs; inconclusive = weak or mixed curves; inactive = no such curve, though single readings can be large; an effect the other way counts as inactive or inconclusive.
# How the values were obtained:
# [1] = qHTS assay to identify small molecule antagonists of the estrogen receptor alpha (ER-alpha) signaling pathway using the BG1 cell line in the presence of 0.1 nM 17-beta-estradiol - cell viability counter screen (AID 1259241); also: nearly all actives have a fitted effect of over 40% in size; also: potency is read from the fitted curve at half-maximal effect
# Procedure, shortened: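 Measures cytotoxicity alongside the ER-alpha antagonist readout: VM7Luc4E2 cells, charcoal-stripped serum, 0.1 nM 17beta-estradiol final, 22 hr compound incubation at 37C, CellTiter-Fluor fluorescence.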
# [2] = qHTS assay to identify small molecule antagonists of the androgen receptor (AR) signaling pathway using the MDA cell line in the presence of 0.5 nM R1881 - cell viability counter screen (AID 1259242); also: nearly all actives have a fitted effect of over 45% in size; also: potency is read from the fitted curve at half-maximal effect
# Procedure, shortened: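 Fluorescence from CellTiter-Fluor, which reports protease activity of live cells, was read 30 min after reagent addition to MDA-kb2 cells that had been incubated 16 hr with compound and 0.5 nM R1881.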
# [3] = molecular target: Androgen receptor (Homo sapiens) (UniProt P10275); assay: qHTS assay to identify small molecule antagonists of the androgen receptor (AR) signaling pathway using the MDA cell line in the presence of 0.5 nM R1881 (AID 1259243); also: nearly all actives have a fitted effect of over 50% in size; also: potency is read from the fitted curve at half-maximal effect
# Chain of Androgen receptor (Homo sapiens) (P10275 whole entry, looked up): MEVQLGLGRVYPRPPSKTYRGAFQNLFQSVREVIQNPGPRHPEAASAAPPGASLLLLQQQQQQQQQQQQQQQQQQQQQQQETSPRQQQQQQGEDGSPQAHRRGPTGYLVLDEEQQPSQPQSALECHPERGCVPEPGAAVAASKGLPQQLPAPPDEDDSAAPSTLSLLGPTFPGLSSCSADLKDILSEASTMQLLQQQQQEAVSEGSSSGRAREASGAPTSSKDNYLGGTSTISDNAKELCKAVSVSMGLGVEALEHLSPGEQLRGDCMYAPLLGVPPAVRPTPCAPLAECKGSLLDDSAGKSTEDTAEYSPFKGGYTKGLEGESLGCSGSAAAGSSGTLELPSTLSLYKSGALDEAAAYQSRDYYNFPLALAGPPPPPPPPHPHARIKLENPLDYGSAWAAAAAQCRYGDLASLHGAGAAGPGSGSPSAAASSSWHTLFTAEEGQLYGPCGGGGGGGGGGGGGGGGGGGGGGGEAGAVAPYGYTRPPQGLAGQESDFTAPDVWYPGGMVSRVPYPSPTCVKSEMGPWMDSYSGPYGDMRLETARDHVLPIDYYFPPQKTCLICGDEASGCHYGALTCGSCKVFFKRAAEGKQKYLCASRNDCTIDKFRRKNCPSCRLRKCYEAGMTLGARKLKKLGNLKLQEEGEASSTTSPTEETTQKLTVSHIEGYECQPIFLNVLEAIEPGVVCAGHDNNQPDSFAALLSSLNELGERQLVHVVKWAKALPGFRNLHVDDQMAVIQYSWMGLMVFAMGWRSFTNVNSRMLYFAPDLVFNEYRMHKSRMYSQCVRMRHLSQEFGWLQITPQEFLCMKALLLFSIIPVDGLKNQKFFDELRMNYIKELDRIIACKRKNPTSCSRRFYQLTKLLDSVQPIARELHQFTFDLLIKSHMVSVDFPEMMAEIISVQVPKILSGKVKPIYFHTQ
# Procedure, shortened: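 Inhibition of R1881 (0.5 nM final) induced reporter signal was measured in human MDA-kb2 cells; note the MMTV promoter also responds to GR. Exposure lasted 16 hr at 37C.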
# [4] = molecular target: Estrogen receptor (Homo sapiens) (UniProt P03372); assay: qHTS assay to identify small molecule antagonists of the estrogen receptor alpha (ER-alpha) signaling pathway using the BG1 cell line in the presence of 0.1 nM 17-beta-estradiol (AID 1259244); also: nearly all actives have a fitted effect of over 50% in size
# Chain of Estrogen receptor (Homo sapiens) (P03372 whole entry, looked up): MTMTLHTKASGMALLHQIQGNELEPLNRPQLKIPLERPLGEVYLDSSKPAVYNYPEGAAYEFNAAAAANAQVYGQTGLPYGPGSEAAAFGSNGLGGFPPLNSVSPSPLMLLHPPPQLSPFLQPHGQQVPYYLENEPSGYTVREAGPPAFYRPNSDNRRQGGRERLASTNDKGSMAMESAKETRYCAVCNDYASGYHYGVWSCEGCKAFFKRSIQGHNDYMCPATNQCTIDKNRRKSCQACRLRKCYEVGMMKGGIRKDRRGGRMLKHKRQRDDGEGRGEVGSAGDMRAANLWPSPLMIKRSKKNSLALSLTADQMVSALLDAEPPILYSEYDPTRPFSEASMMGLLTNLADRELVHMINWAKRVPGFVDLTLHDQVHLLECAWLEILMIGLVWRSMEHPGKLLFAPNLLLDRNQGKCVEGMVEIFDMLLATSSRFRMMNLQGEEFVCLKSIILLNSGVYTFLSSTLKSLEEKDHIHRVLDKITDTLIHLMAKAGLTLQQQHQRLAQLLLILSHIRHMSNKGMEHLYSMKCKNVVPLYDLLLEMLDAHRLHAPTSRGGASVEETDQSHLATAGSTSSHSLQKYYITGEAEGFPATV
# Procedure, shortened: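 Quantitative high-throughput screen in VM7Luc4E2 cells: compound plus 0.1 nM E2 (final), 22 h, 37C, 5% CO2; ONE-Glo added, 30 min room temperature, luminescence measured.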
# [5] = qHTS assay to identify small molecule phospholipidosis (PLD) inducers (AID 1259344; active = well fitted curve in the direction sought with a large enough effect; an effect the other way counts as inactive or inconclusive)
# Procedure, shortened: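 Phospholipidosis is scored by imaging LipidTOX-stained pits in HepG2 cells exposed to compound for 24 h at 37 C; pit counts and integrated intensities per well and per cell serve as outputs.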
# [6] = qHTS assay to identify small molecule HDAC inhibitors (AID 1259364); also: top concentration of the series differs between compounds; nearly all actives have a fitted effect of over 45% in size
# Procedure, shortened: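 Endogenous HDAC class I/II activity was measured in wild-type HCT-116 cells by HDAC-Glo luminescence after 2 h compound treatment.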
# [7] = qHTS assay to identify small molecule HDAC inhibitors - cell viability counter screen (AID 1259365); also: series mostly up to about 92 µM; nearly all actives have a fitted effect of over 50% in size
# Procedure, shortened: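 Following a 2hr exposure of overnight-plated wild-type HCT-116 cells to DMSO-delivered compounds, CellTiter-Glo was added and luminescence recorded after 30min at room temperature.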
# [8] = qHTS assay to identify small molecule agonists of the sonic hedgehog signaling (Shh) pathway - cell viability counter screen (AID 1259366); also: nearly all actives have a fitted effect of over 50% in size; also: potency is read from the fitted curve at half-maximal effect
# Procedure, shortened: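 After a 4hr attachment at 37C, NIH/3T3 cells bearing an integrated Gli1-driven luciferase reporter were dosed with compounds. Treatment lasted 24hr, with the final hour including CellTiter-Fluor for a fluorescence viability measurement.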
# [9] = qHTS assay to identify small molecule agonists of the sonic hedgehog signaling (Shh) pathway (AID 1259368; calls by dose curve;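 also: NIH/3T3-derived 3T3Gli1-Luc cells carrying a stable Gli1-driven firefly luciferase reporter; series mostly up to about 92 µM; nearly all actives have a fitted effect of over 15% in size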)
# Procedure, shortened: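 Luminescent signal was taken as a measure of Gli1-controlled luciferase expression in stably transfected NIH/3T3-derived cells that had been treated for 24 hr with compounds delivered in DMSO.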
# [10] = qHTS assay to identify small molecule antagonists of the sonic hedgehog signaling (Shh) pathway (AID 1259369; calls by dose curve; also: nearly all actives have a fitted effect of over 45% in size; also: potency is read from the fitted curve at half-maximal effect)
# Procedure, shortened: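 Screening used 3T3Gli1-Luc cells at 2,000 per well, compounds delivered in DMSO, and conditioned medium as agonist stimulus; plates incubated 24hr at 37 C and 5% CO2 before a 30min luciferase step.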
# [11] = molecular target: Estrogen receptor beta (Homo sapiens) (UniProt Q92731); assay: qHTS assay to identify small molecule agonists of the estrogen receptor beta (ER-beta) signaling pathway (AID 1259377; active = well fitted activation curve with a large enough effect in the signal ratio in the repeat runs, not every such curve was filed as active; the % refers to the signal ratio)
# Chain of Estrogen receptor beta (Homo sapiens) (Q92731 whole entry, looked up): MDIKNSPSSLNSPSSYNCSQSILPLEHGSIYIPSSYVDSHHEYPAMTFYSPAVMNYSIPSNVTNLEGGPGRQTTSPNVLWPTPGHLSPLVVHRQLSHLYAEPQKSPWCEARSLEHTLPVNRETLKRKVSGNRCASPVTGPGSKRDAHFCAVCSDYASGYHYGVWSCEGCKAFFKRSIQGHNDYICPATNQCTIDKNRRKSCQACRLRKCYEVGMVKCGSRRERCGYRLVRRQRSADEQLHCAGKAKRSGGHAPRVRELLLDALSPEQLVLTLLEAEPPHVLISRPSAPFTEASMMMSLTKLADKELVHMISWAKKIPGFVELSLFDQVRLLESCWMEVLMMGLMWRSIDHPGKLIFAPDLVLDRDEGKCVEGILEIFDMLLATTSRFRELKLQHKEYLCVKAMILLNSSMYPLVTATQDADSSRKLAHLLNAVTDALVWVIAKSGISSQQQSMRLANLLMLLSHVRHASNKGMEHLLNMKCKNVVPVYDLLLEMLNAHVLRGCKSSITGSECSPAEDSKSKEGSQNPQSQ
# Procedure, shortened: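 In HEK293T cells bearing a UAS-beta-lactamase reporter under ER-beta control, DMSO-delivered compounds were incubated for 16 hr at 37C. Activity was detected as fluorescence 2 hours after LiveBLAzer B/G FRET substrate addition.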
# [12] = molecular target: Estrogen receptor beta (Homo sapiens) (UniProt Q92731); assay: qHTS assay to identify small molecule antagonists of the estrogen receptor beta (ER-beta) signaling pathway (AID 1259378; active = well fitted inhibition curve with a large enough effect in the signal ratio in the repeat runs, not every such curve was filed as active; the % refers to the signal ratio)
# Procedure, shortened: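 Antagonist mode: compounds added to beta-lactamase reporter HEK293T ER-beta-UAS cells stimulated with E2 (1nM final), 16 hr at 37C. LiveBLAzer B/G FRET substrate, 2 hours room temperature, fluorescence read-out.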
# [13] = qHTS assay to identify small molecule agonists of the androgen receptor (AR) signaling pathway in the presence of an antagonist - cell viability counter screen (AID 1259379); also: nearly all actives have a fitted effect of over 25% in size; also: potency is read from the fitted curve at half-maximal effect;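 as to activity change, negative = cytotoxicity: MDA-kb2 human breast cancer cells carrying an MMTV luciferase reporter; series mostly up to about 92 µM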
# Procedure, shortened: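 In MDA-kb2 cells (human breast carcinoma, MMTV-luciferase), compounds at 15 concentrations plus 3.0uM nilutamide; 16 hr, 37C, 0% CO2; CellTiter-Fluor fluorescence read for viability.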
# [14] = qHTS assay to identify small molecule agonists of the estrogen receptor beta (ER-beta) signaling pathway - cell viability counter screen (AID 1259380); also: nearly all actives have a fitted effect of over 30% in size; also: potency is read from the fitted curve at half-maximal effect
# Procedure, shortened: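 Viability of ER-beta-UAS-bla HEK293T cells was determined by CellTiter-Glo luminescence following 16 hr treatment with test compounds at 37C.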
# [15] = molecular target: Androgen receptor (Homo sapiens) (UniProt P10275); assay: qHTS assay to identify small molecule agonists of the androgen receptor (AR) signaling pathway in the presence of an antagonist (AID 1259381; calls by dose curve; also: nearly all actives have a fitted effect of over 15% in size; also: potency is read from the fitted curve at half-maximal effect)
# Procedure, shortened: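 Here, 15-concentration compound series were pin-transferred onto MDA-kb2 MMTV-luciferase cells already dosed with nilutamide (3.0uM final). After 16hr at 37C, ONE-Glo was added and luminescence read 30min later at room temperature.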
# [16] = qHTS assay to identify small molecule antagonists of the estrogen receptor beta (ER-beta) signaling pathway - cell viability counter screen (AID 1259382); also: nearly all actives have a fitted effect of over 55% in size; also: potency is read from the fitted curve at half-maximal effect;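 as to activity change, negative = cytotoxicity: HEK293T cells carrying ER-beta-UAS-bla reporter stimulated with estradiol; series mostly up to about 92 µM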
# Procedure, shortened: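 Tox21 10K library tested in qHTS format on ER-beta-bla HEK293T cells stimulated with 1nM E2; 16 hr treatment at 37C. Same-well CellTiter-Glo luminescence served as the cell viability measure.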
# [17] = qHTS assay to identify small molecule agonists or antagonists of the thyroid stimulating hormone receptor (TSHR) signaling pathway - wild type cell line counter screen (AID 1259384; calls by dose curve)
# Procedure, shortened: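 Counter screen in untransfected Hek293: compounds (15-point titration, triplicate) plus phosphodiesterase inhibitor Ro20-1724 added after 18 h plating; 30 min RT. Intracellular cAMP via competitive d2/cryptate immunoassay, 1 h incubation.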
# [18] = molecular target: Thyrotropin receptor (Homo sapiens) (UniProt P16473); assay: qHTS assay to identify small molecule antagonists of the thyroid stimulating hormone receptor (TSHR) signaling pathway (AID 1259385; calls by dose curve; also: nearly all actives have a fitted effect of over 20% in size)
# Chain of Thyrotropin receptor (Homo sapiens) (P16473 whole entry, looked up): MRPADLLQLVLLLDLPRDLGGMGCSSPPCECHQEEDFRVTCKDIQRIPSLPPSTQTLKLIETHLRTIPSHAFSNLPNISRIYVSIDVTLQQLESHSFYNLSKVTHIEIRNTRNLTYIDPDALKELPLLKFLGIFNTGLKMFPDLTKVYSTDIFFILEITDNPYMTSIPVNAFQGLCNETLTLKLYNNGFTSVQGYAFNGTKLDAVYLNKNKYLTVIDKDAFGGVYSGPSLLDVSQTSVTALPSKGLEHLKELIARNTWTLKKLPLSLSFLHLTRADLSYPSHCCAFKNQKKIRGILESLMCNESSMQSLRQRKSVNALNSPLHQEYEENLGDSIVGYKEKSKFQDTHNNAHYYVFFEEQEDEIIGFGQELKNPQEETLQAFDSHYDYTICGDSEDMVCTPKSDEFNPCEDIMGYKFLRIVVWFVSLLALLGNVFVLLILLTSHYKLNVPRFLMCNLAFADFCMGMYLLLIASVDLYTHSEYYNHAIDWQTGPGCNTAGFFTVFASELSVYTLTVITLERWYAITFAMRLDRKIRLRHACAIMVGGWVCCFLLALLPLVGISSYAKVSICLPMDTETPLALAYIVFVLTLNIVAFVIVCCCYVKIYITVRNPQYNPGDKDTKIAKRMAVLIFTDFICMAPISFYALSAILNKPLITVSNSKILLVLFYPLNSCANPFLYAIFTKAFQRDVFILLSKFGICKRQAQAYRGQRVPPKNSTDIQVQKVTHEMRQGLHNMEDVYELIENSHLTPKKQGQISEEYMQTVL
# Procedure, shortened: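 Antagonist mode: compound-treated TSHR-expressing HEK293 cells were stimulated with 1.5 ng/mL TSH (final) in presence of Ro20-1724 for 30 min at RT. HTRF cAMP detection after 1 h; each compound tested at 15 concentrations, triplicate.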
# [19] = molecular target: Estrogen receptor (Homo sapiens) (UniProt P03372); assay: qHTS assay to identify small molecule agonists of the estrogen receptor alpha (ER-alpha) signaling pathway in the presence of an antagonist (AID 1259383; calls by dose curve; also: top concentration of the series differs between compounds; nearly all actives have a fitted effect of over 15% in size)
# Procedure, shortened: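 In VM7Luc4E2 cells, 4,000 per well, compounds at 15 concentrations were co-incubated 22hr at 37C with 10.0nM final ICI-182,780. Luminescence from the stably transfected 4×ERE-luciferase reporter was recorded 30min after ONE-Glo addition.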
# [20] = qHTS assay to identify small molecule antagonists of the sonic hedgehog signaling (Shh) pathway - cell viability counter screen (AID 1259367); also: nearly all actives have a fitted effect of over 55% in size
# Procedure, shortened: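 Cells: 3T3 Gli1-Luc, 2,000/well, 4 hr pre-incubation. Compounds in DMSO, then conditioned medium. Incubation 24 hr, 37C, 5% CO2. CellTiter-Fluor at 23 hr, 1 hr, fluorescence.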
compound,measurement,setting,value
CC(=O)N(O)CCCCCNC(=O)CCC(=O)N(O)CCCCCNC(=O)CCC(=O)N(O)CCCCCN,Potency,[1],inactive
same,Potency,[2],inactive
same,Potency,[3],inactive
same,Potency,[4],inactive
same,Potency,[5],inactive
same,Potency,[6],inactive
same,outcome,[7],inactive
same,Potency,[8],inactive
same,outcome,[9],inactive
same,Potency,[10],inactive
same,Potency,[11],inactive
same,Potency,[12],inactive
same,Potency,[13],inactive
same,Potency,[14],inactive
same,Potency,[15],inactive
same,Potency,[16],inactive
same,Potency,[17],inactive
same,Potency,[18],inactive
NC(N)=NN=C(/C=C/c1ccc([N+](=O)[O-])o1)/C=C/c1ccc([N+](=O)[O-])o1,Potency,[1],11.9 µM (active)
same,Potency,[2],6.68 µM (active)
same,Potency,[3],1.88 µM (active)
same,Potency,[4],inactive
same,Potency,[5],inactive
same,Potency,[6],inactive
same,Potency,[8],2.37 µM (active)
same,Potency,[10],2.98 µM (active)
same,Potency,[13],8.41 µM (active)
same,Potency,[14],10.6 µM (active)
same,Potency,[15],inactive
same,Potency,[16],23.7 µM (active)
same,Potency,[19],inactive
same,Potency,[17],inactive
O=C(O)Cc1sc(-c2ccccc2)nc1-c1ccc(Cl)cc1,Potency,[1],inactive
same,Potency,[2],inactive
same,Potency,[3],inactive
same,Potency,[4],inactive
same,Potency,[5],inactive
same,Potency,[6],inactive
same,outcome,[7],inactive
same,Potency,[8],inactive
same,Potency,[20],inactive
same,outcome,[9],inactive
same,Potency,[10],inactive
same,Potency,[13],inactive
same,Potency,[14],21.1 µM (active)
same,Potency,[15],inactive
same,Potency,[18],inactive
O=C(O)c1cn(C2CC2)c2cc(Cl)c(F)cc2c1=O,Potency,[1],inactive
same,Potency,[2],inactive
same,Potency,[3],inactive
same,Potency,[6],inactive
same,outcome,[7],inactive
same,Potency,[8],inactive
same,Potency,[20],inactive
same,outcome,[9],inactive
same,Potency,[10],inactive
same,Potency,[11],inactive
same,Potency,[13],inactive
same,Potency,[14],inactive
same,Potency,[15],inactive
same,Potency,[16],inactive
same,Potency,[19],inactive
same,Potency,[17],inactive
same,Potency,[18],inactive
CCCCCCc1ccc(N)cc1,Potency,[1],inactive
same,Potency,[2],inactive
same,Potency,[3],inactive
same,Potency,[4],inactive
same,Potency,[6],inactive
same,outcome,[7],inactive
same,Potency,[8],inactive
same,Potency,[20],inactive
same,outcome,[9],inactive
same,Potency,[10],inactive
same,Potency,[11],inactive
same,Potency,[13],inactive
same,Potency,[14],27.3 µM (active)
same,Potency,[15],inactive
same,Potency,[16],inactive
same,Potency,[17],inactive
same,Potency,[18],inactive
C=C(C)C(=O)OC(C)C,Potency,[1],inactive
same,Potency,[2],inactive
same,Potency,[3],inactive
same,Potency,[4],inactive
same,Potency,[6],inactive
same,outcome,[7],inactive
same,Potency,[8],inactive
same,Potency,[20],inactive
same,outcome,[9],inactive
same,Potency,[10],inactive
same,Potency,[11],inactive
same,Potency,[12],inactive
same,Potency,[13],inactive
same,Potency,[14],inactive
same,Potency,[15],inactive
same,Potency,[16],inactive
same,Potency,[17],inactive
O=C(C(=O)c1ccc(Br)cc1)c1ccc(Br)cc1,"activity change, negative = cytotoxicity",[1],-6.61% [at 19 µM]
same,"viability change, negative = cytotoxic",[2],-1.93% [at 19 µM]
same,"activity, negative = inhibition",[3],66.2% [at 19 µM]
same,"activity change, negative = inhibition",[6],4.75% [at 19 µM]
same,"activity change, negative = cytotoxicity",[7],-0.456% [at 19 µM]
same,"viability change, negative = cytotoxic",[8],7.56% [at 19 µM]
same,"viability change, negative = cytotoxic",[20],-13.1% [at 19 µM]
same,activity change,[9],-0.0641% [at 18.9 µM]
same,Potency,[10],6.78 µM (active)
same,activation,[11],0.63% [at 19 µM]
same,"activity change, negative = cytotoxicity",[13],0.135% [at 19 µM]
same,"activity change, negative = cytotoxicity",[14],0.571% [at 19 µM]
same,Potency,[15],15.2 µM (active)
same,"activity change, negative = cytotoxicity",[16],-2.64% [at 19 µM]
same,activation,[19],0.308% [at 19 µM]
same,cAMP activity change,[17],"5.87% [at 18.9 µM, stronger effect = higher value]"
same,"activity change, negative = inhibition",[18],-5.08% [at 19 µM]
COc1ccc(C(C)=O)cc1,Potency,[1],inactive
same,Potency,[2],inactive
same,Potency,[3],inactive
same,Potency,[4],inactive
same,Potency,[6],inactive
same,outcome,[7],inactive
same,Potency,[8],inactive
same,Potency,[20],inactive
same,outcome,[9],inactive
same,Potency,[10],inactive
same,Potency,[12],inactive
same,Potency,[13],inactive
same,Potency,[15],inactive
same,Potency,[16],inactive
same,Potency,[19],inactive
